# Source: the supplement of paper PMC11732987, “Enantioselective OTUD7B fragment discovery through chemoproteomics screening and high-throughput optimisation” (Communications Chemistry, 2025)
# Unmarked numbers belong to inactive results.
# Assays:
# Assay in all cases: log2 ratio of Biotin-Ahx-Ub-VS probe labelling (fragment/DMSO); higher = less target engagement (more negative = stronger competition), active = hit call of the paper (q ≤ 0.05, log2 ratio ≤ -1)
# Conditions in all cases: compound concentration: 200 uM; treatment time: 3 h
# USP19 = molecular target: T1, USP19 (UniProt O94966)
# T1 sequence (whole entry): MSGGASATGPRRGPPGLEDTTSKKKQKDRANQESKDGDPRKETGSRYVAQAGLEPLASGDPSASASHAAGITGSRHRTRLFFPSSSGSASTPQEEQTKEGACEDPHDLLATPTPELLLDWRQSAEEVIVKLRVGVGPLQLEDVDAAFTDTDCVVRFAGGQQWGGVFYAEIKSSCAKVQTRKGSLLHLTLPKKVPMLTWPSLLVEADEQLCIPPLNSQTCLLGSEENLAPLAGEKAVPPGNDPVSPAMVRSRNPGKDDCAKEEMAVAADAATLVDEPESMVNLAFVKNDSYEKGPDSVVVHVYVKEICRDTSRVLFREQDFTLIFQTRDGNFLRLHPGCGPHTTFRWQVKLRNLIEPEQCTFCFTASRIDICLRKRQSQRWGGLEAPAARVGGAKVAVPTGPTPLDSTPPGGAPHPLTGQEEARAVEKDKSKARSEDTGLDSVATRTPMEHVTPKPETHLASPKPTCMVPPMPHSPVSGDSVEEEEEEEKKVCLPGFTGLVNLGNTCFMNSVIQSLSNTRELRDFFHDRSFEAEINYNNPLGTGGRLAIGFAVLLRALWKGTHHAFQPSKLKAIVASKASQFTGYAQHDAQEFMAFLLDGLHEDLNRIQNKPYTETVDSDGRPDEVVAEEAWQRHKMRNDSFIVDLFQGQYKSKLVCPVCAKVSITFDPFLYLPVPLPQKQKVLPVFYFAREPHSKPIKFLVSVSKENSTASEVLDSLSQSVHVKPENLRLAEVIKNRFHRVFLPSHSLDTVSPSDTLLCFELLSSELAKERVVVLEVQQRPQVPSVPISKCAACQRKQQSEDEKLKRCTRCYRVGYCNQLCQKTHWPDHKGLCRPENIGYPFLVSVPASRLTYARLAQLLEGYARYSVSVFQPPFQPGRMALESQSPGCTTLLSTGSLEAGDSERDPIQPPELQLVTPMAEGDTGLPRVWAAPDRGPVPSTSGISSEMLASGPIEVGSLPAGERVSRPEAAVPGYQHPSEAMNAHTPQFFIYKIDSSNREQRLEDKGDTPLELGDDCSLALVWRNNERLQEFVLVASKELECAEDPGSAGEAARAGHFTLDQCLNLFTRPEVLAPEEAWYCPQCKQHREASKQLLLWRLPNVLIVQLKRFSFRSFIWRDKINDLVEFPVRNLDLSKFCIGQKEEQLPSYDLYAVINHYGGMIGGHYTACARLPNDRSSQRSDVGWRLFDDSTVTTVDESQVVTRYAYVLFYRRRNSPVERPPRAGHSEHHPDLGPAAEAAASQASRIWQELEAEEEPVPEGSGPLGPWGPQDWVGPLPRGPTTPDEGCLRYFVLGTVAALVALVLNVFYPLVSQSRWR
# Outline: (§1)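 The table lists average log2 ratios of fragment over vehicle, from an unpaired t-test on global-median-normalised Spectronaut label-free quantities. Proteins with ≥2 unique peptides were used. Samples were HEK293T lysate (495 µg) treated in triplicate with fragment at 200 µM or vehicle for 3 h, then with Biotin-Ahx-Ub-VS (0.5 µM final) for 1 h, with labelled DUBs NeutrAvidin-enriched and run by diaPASEF LC-MS/MS.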
# USP22 = molecular target: T2, USP22 (UniProt Q9UPT9)
# T2 sequence (whole entry): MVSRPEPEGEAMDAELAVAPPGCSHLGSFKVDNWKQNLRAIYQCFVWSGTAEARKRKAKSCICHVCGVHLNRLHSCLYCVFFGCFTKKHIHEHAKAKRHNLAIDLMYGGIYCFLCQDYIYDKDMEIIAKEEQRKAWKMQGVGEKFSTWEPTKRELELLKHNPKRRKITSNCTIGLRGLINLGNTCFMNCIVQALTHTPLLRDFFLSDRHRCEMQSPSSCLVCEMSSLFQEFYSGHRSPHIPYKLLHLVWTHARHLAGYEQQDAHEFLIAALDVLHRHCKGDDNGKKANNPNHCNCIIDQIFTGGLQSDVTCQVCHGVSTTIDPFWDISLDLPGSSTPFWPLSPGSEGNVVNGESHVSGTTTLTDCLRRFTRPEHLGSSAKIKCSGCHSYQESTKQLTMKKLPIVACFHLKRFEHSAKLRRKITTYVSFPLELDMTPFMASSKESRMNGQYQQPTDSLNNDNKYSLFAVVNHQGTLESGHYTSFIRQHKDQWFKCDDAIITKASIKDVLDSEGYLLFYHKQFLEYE
# Outline: as §1
# USP24 = USP24 (UniProt Q9UPU5)
# Outline: as §1
# USP25 = molecular target: T3, USP25 (UniProt Q9UHP3)
# T3 sequence (whole entry): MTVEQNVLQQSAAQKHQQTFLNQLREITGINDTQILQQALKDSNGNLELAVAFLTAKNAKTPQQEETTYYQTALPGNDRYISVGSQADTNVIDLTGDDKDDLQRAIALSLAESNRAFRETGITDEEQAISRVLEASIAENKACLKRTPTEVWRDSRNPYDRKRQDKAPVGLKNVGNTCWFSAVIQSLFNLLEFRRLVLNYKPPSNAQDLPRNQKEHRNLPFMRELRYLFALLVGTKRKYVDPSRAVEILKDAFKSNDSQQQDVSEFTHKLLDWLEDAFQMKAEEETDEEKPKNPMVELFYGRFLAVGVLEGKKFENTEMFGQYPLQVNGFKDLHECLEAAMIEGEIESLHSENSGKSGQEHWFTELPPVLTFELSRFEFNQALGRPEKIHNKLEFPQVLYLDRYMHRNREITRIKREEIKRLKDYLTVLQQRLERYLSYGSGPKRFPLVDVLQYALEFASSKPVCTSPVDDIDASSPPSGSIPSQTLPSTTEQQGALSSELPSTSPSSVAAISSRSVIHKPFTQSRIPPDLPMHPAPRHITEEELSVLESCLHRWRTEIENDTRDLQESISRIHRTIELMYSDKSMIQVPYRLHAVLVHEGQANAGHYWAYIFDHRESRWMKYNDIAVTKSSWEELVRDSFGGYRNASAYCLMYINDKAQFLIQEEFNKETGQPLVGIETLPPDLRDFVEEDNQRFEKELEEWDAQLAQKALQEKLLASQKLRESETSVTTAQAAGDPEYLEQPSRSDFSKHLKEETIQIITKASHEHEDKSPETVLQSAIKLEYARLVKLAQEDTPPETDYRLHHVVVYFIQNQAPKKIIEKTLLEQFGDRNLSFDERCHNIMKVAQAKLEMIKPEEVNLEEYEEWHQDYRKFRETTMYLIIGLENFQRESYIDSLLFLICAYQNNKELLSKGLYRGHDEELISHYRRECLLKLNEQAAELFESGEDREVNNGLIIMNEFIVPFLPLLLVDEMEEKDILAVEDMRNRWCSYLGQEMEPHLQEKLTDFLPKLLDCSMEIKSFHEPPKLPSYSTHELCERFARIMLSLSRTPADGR
# Outline: as §1
# USP28 = molecular target: T4, USP28 (UniProt Q96RU2)
# T4 sequence (whole entry): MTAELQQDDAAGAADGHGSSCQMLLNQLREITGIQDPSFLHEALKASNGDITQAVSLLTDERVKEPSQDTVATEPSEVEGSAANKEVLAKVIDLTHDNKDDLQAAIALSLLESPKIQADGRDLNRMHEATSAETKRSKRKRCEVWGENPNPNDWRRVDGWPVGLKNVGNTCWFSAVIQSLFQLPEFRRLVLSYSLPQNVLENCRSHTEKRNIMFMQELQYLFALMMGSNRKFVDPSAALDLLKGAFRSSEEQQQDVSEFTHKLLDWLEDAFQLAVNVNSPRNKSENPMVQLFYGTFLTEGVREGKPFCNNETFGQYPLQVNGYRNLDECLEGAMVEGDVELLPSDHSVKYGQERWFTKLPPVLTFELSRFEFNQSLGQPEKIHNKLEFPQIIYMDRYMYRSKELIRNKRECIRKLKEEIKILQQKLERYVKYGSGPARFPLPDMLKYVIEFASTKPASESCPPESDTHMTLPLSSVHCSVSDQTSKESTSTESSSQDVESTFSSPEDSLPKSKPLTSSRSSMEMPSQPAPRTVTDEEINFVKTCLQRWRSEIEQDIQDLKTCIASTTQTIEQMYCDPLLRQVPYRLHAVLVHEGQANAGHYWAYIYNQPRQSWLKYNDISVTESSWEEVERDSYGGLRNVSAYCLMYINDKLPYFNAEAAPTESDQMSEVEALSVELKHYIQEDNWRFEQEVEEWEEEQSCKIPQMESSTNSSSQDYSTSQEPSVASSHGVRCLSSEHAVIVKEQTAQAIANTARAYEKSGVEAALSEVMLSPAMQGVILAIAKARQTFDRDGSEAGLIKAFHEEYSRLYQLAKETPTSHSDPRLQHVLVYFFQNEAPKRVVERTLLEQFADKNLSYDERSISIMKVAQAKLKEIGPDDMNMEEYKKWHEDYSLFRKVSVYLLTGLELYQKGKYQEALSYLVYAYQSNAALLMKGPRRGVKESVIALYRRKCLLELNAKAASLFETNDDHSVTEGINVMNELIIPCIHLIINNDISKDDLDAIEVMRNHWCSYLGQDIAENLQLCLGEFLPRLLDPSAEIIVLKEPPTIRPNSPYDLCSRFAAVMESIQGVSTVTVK
# Outline: as §1
# Sequence of USP24 (Q9UPU5 whole entry): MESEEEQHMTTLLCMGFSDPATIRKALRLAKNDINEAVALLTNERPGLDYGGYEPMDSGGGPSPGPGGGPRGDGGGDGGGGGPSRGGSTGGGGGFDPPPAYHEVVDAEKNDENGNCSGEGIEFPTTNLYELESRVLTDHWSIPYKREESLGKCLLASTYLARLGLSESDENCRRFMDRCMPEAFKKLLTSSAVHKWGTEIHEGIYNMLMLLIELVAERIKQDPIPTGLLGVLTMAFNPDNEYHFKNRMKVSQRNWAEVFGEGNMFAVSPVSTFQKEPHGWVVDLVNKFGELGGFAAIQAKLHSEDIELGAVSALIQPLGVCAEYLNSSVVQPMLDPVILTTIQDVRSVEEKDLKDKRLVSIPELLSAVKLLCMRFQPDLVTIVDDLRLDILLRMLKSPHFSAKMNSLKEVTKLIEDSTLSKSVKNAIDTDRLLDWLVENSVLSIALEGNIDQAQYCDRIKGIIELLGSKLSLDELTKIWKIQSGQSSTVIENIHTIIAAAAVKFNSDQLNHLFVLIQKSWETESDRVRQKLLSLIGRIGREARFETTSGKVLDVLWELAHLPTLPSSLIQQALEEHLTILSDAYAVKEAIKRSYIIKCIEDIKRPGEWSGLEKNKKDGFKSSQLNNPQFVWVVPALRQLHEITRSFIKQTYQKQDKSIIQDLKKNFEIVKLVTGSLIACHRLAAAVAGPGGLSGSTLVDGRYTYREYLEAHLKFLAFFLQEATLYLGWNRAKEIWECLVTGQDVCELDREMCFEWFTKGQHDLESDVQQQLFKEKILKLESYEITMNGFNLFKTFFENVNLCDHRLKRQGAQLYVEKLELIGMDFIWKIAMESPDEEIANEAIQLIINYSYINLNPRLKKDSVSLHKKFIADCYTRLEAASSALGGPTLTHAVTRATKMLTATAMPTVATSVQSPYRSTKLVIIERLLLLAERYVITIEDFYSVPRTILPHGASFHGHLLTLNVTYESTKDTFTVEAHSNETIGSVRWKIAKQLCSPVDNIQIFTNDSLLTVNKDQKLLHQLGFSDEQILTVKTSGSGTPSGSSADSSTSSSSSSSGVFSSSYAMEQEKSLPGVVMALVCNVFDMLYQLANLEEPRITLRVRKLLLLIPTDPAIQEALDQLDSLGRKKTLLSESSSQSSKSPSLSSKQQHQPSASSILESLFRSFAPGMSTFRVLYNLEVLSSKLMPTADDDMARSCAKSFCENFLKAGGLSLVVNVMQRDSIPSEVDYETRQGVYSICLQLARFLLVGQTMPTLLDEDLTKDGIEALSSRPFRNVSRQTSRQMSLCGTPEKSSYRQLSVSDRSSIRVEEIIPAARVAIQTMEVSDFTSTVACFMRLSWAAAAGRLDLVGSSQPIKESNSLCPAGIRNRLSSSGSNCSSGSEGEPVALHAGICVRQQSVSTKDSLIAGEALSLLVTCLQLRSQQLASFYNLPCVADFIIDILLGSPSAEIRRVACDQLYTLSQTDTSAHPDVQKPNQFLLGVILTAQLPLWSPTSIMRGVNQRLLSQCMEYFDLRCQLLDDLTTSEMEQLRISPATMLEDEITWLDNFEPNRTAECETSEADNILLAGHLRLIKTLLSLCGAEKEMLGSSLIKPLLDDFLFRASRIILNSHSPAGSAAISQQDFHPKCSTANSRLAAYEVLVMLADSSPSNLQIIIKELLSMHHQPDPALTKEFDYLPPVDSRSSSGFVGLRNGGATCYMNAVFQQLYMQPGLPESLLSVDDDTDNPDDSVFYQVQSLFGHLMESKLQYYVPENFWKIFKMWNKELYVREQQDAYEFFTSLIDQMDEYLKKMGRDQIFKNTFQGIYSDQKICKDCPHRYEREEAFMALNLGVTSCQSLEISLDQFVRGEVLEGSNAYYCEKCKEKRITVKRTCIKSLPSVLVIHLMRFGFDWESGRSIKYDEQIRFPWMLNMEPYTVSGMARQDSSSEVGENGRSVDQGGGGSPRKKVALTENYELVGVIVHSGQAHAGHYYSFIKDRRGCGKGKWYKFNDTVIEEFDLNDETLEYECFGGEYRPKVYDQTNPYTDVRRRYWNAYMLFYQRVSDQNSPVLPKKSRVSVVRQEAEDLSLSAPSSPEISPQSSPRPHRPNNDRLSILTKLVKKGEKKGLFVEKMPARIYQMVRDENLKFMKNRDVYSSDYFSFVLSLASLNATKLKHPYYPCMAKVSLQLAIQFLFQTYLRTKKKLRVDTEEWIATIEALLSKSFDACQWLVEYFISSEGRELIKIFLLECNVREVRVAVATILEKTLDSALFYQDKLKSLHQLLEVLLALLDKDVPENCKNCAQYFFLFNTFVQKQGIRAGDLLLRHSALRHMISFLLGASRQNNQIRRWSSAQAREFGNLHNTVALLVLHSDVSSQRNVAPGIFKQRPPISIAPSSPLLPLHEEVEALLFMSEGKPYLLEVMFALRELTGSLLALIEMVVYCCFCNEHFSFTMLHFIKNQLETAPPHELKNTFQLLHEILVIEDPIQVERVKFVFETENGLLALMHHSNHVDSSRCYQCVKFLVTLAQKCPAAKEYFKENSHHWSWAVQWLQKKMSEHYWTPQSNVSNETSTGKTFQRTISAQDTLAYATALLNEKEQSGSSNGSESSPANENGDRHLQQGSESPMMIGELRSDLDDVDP
compound,measurement,setting,value
O=C(CCl)N1CCN(c2nc3ccccc3o2)CC1,log2 ratio of Biotin-Ahx-Ub-VS probe labelling,USP19,-0.702
same,log2 ratio of Biotin-Ahx-Ub-VS probe labelling,USP22,0.146
same,log2 ratio of Biotin-Ahx-Ub-VS probe labelling,USP24,-1.3 (active)
same,log2 ratio of Biotin-Ahx-Ub-VS probe labelling,USP25,-0.53
same,log2 ratio of Biotin-Ahx-Ub-VS probe labelling,USP28,-0.6
